# Hit rate of the full screen: of about 5,500 compounds, about 2,000 (36%) were called active. Another 18% or so got no clear call; they are omitted. This is one part of the list. Unmarked numbers belong to inactive results. Cut-off read from the data, not from the text of the source: active = normalized growth mostly below about 0.91 (no sharp cut-off); inconclusive = no clear call, values can overlap the other calls; inactive = mostly above about 0.92.
# Assay: chemical genetic growth profiling, strain panel (AID 1159580);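 note: tested at 20 µM; growth read once vehicle control cultures reached saturation at 30 °C; 1 = growth at the plate median or of vehicle wells; lower values mean less growth of the strain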
# Settings: growth OD
# [1] = S. cerevisiae deletion strains, locus YPL055C, strain LGE1, hits give low values
# [2] = S. cerevisiae deletion strains, locus YBR229C, strain ROT2, hits give low values
# [3] = S. cerevisiae deletion strains, locus YDL101C, strain DUN1, hits give low values
# [4] = S. cerevisiae deletion strains, locus YDL134C, strain PPH21, hits give low values
# [5] = S. cerevisiae deletion strains, locus YDR150W, strain NUM1, hits give low values
# [6] = S. cerevisiae deletion strains, locus YEL061C, strain CIN8, hits give low values
# [7] = S. cerevisiae deletion strains, locus YGR078C, strain PAC10, hits give low values
# [8] = S. cerevisiae deletion strains, locus YHR030C, strain SLT2, hits give low values
# [9] = S. cerevisiae deletion strains, locus YHR087W, strain rtc3, hits give low values
# [10] = S. cerevisiae deletion strains, locus YJR043C, strain POL32, hits give low values
# [11] = S. cerevisiae deletion strains, locus YJR075W, strain HOC1, hits give low values
# [12] = S. cerevisiae deletion strains, locus YKL190W, strain CNB1, hits give low values
# [13] = S. cerevisiae deletion strains, locus YLR039C, strain RIC1, hits give low values
# [14] = S. cerevisiae deletion strains, locus YLR058C, strain SHM2 (second series), hits give low values
# [15] = S. cerevisiae deletion strains, locus YLR085C, strain ARP6, hits give low values
# [16] = S. cerevisiae deletion strains, locus YLR262C, strain YPT6, hits give low values
# [17] = S. cerevisiae deletion strains, locus YML094W, strain GIM5, hits give low values
# [18] = S. cerevisiae deletion strains, locus YMR219W, strain ESC1, hits give low values
# [19] = S. cerevisiae deletion strains, locus YMR263W, strain SAP30, hits give low values
# [20] = S. cerevisiae deletion strains, locus YNL153C, strain GIM3, hits give low values
# [21] = S. cerevisiae deletion strains, locus YNL298W, strain CLA4 (second series), hits give low values
# [22] = S. cerevisiae deletion strains, locus YNL322C, strain KRE1, hits give low values
# [23] = S. cerevisiae deletion strains, locus YNR030W, strain Alg12, hits give low values
# [24] = S. cerevisiae deletion strains, locus YOL006C, strain TOP1, hits give low values
# [25] = S. cerevisiae deletion strains, locus YPL241C, strain CIN2, hits give low values
# [26] = S. cerevisiae deletion strains, locus YPR135W, strain CTF4, hits give low values
# [27] = S. cerevisiae deletion strains, locus YAL013W, strain DEP1, hits give low values
smiles,measurement,setting,value
C=CC[C@H](N)C(=O)O,normalized growth,"S. cerevisiae deletion strains, locus YAL040C, strain CLN3, hits give low values",0.997
same,normalized growth,"S. cerevisiae deletion strains, locus YCL061C, strain MRC1 (second series), hits give low values",1.01
same,normalized growth,"S. cerevisiae deletion strains, locus YDR363W, strain ESC2, hits give low values",0.962
same,normalized growth,"S. cerevisiae deletion strains, locus YER002W, strain NOP16, hits give low values",1.01
same,normalized growth,"S. cerevisiae deletion strains, locus YNL175C, strain NOP13, hits give low values",1.01
same,normalized growth,"S. cerevisiae deletion strains, locus YNL197C, strain WHI3, hits give low values",0.976
same,normalized growth,"S. cerevisiae deletion strains, locus YNL224C, strain SQS1, hits give low values",0.972
same,normalized growth,"S. cerevisiae deletion strains, locus YOR083W, strain WHI5 (second series), hits give low values",0.974
same,normalized growth,[1],0.99
COc1cccc(C2SCc3cc(C)c(C)cc3CS2)c1O,normalized growth,[2],0.994
same,normalized growth,"S. cerevisiae deletion strains, locus YCL061C, strain MRC1, hits give low values",0.998
same,normalized growth,[3],0.992
same,normalized growth,[4],1.02
same,normalized growth,[5],0.932
same,normalized growth,[6],1.03
same,normalized growth,[7],1.01
same,normalized growth,[8],1.01
same,normalized growth,[9],1.01
same,normalized growth,[10],0.972
same,normalized growth,[11],0.985
same,normalized growth,[12],1.02
same,normalized growth,[13],1.07
same,normalized growth,[14],1.03
same,normalized growth,[15],1.04
same,normalized growth,[16],1.05
same,normalized growth,[17],0.999
same,normalized growth,[18],1
same,normalized growth,[19],0.902
same,normalized growth,[20],0.988
same,normalized growth,[21],0.986
same,normalized growth,[22],1.01
same,normalized growth,[23],0.982
same,normalized growth,[24],1.12
same,normalized growth,[1],0.904
same,normalized growth,[25],0.957
same,normalized growth,[26],1.01
same,normalized growth,"S. cerevisiae strains, strain wild type, hits give low values",1.01
CCOC(=O)c1ccc(N2CCOCC2)c(N=Cc2cc(Cl)ccc2O)c1,normalized growth,[27],0.94
same,normalized growth,[2],0.901 (active)
same,normalized growth,[3],0.928
same,normalized growth,[4],0.781 (active)
same,normalized growth,[5],0.91
same,normalized growth,[6],0.757 (active)
same,normalized growth,[7],0.892 (active)
same,normalized growth,[8],0.266 (active)
same,normalized growth,[9],0.915
same,normalized growth,[10],0.946
same,normalized growth,[11],0.855 (active)
same,normalized growth,[12],0.678 (active)
same,normalized growth,[13],0.434 (active)
same,normalized growth,[14],0.96
same,normalized growth,[15],0.508 (active)
same,normalized growth,[16],0.38 (active)
same,normalized growth,[17],0.822 (active)
same,normalized growth,[18],0.947
same,normalized growth,[19],0.917
same,normalized growth,"S. cerevisiae deletion strains, locus YMR307W, strain GAS1, hits give low values",0.41 (active)
same,normalized growth,[20],0.951
same,normalized growth,[21],0.754 (active)
same,normalized growth,[22],0.99
same,normalized growth,[23],0.885 (active)
same,normalized growth,[24],0.323 (active)
same,normalized growth,[1],0.884
same,normalized growth,[25],0.908
same,normalized growth,[26],0.516 (active)
CCOC(=O)CCC(C#N)(c1ccc(Cl)cc1)N1CCOCC1 (stereo not given),normalized growth,[27],0.99
same,normalized growth,[2],0.997
same,normalized growth,[3],1.04
same,normalized growth,[5],1.05
same,normalized growth,[6],1
same,normalized growth,[7],1.01
same,normalized growth,[8],0.979
same,normalized growth,[9],0.978
same,normalized growth,[10],1.02
same,normalized growth,[11],1.01
same,normalized growth,[13],1.11
same,normalized growth,[14],0.982
same,normalized growth,[15],0.962
same,normalized growth,[16],1.01
same,normalized growth,[17],0.99
same,normalized growth,[18],0.983
same,normalized growth,[19],1.02
same,normalized growth,[20],0.993
same,normalized growth,[21],0.996
same,normalized growth,[22],0.988
same,normalized growth,[23],0.985
same,normalized growth,[24],0.904
same,normalized growth,[1],0.943
same,normalized growth,[25],0.992
same,normalized growth,[26],1.01

# — PubChem BioAssay AID1159580 (chemical genetic matrix, 2015)
